Data taken from PubChem BioAssay AID743314 (Broad Institute, 2014).
Measured potencies and affinities stand elsewhere. Results filed as inconclusive are left out. Calls of active or inactive are those of the source.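 Rule for the calls: active = fitted half-maximal concentration no higher than twice the top tested dose, in every repeat run; inconclusive = repeat runs disagree, poor fit, or flat partial inhibition; inactive = the rest.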

Molecular target: Endoplasmic reticulum aminopeptidase 1 (Homo sapiens) (UniProt Q9NZ08)
Assay: ERAP1 aminopeptidase inhibitors, dose response, biochemical, cherry-pick, set 2, plate reader (AID 743314);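 note: 0% = neutral control wells and -100% = L-leucinethiol positive control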
Conditions: Recombinant ERAP1, Leu-AMC fluorescence, 60 min; series mostly up to 11 µM; activity change, negative = inhibition: at the top concentration

Chain of Endoplasmic reticulum aminopeptidase 1 (Homo sapiens) (Q9NZ08 whole entry, looked up): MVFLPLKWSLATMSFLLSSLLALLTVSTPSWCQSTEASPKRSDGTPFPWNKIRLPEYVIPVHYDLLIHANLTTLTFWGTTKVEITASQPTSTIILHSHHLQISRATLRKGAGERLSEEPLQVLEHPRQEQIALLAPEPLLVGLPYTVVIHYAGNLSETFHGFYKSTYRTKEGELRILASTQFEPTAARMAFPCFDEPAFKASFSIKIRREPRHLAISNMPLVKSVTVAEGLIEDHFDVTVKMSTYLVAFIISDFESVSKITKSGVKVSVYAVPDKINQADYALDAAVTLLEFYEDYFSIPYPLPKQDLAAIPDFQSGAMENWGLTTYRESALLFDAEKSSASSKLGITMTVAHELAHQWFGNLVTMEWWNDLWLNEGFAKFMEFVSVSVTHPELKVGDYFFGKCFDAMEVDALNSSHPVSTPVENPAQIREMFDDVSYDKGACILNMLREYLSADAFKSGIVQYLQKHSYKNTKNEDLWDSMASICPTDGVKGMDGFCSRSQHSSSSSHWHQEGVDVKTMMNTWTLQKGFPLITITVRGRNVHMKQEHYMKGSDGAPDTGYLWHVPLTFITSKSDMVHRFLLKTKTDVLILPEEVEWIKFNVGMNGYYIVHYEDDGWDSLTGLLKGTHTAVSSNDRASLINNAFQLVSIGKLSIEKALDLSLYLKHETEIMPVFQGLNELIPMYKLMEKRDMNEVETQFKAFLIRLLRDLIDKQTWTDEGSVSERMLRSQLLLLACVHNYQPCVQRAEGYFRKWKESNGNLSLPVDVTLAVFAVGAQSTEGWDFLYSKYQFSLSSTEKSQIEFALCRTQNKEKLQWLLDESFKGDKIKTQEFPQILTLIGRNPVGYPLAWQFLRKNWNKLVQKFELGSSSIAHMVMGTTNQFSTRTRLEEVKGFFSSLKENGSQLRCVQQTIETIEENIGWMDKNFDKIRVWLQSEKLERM

Activity change, negative = inhibition, inactive:
COc1ccc(CN(C)C[C@H]2Oc3ccc(NS(=O)(=O)c4ccc(C)cc4)cc3C(=O)N([C@@H](C)CO)C[C@@H]2C)cc1 20.6%
COc1cc2cc(C(=O)N3CCN(Cc4ccc5c(c4)OCO5)CC3)c(=O)oc2cc1OC 52.3% [at 5.6 µM]
C[C@H](CO)N1C[C@H](C)[C@H](CN(C)C)Oc2c(NC(=O)Nc3ccc(C(F)(F)F)cc3)cccc2C1=O 61.3% [at 5.6 µM]
O=C(C[C@H]1CC[C@H](NC(=O)C2CCOCC2)[C@H](CO)O1)NCc1ccncc1 27.6%
C[C@@H]1CCCCO[C@@H](CN(C)Cc2ccc(C(=O)O)cc2)[C@H](C)CN([C@@H](C)CO)C(=O)c2cc(NS(=O)(=O)c3ccc(Cl)cc3)ccc2O1 53.6%
CN1c2ccc(-c3ccccc3)cc2[C@H]2[C@H](CCN2C(=O)c2ccccc2)[C@@H]1CO 34.8%
CC(OC(=O)c1cc(=O)[nH]c2ccccc12)C(=O)Nc1ccccc1F (stereo not given) 3.54%
CCc1cccc(C)c1NC(=O)c1cc(=O)[nH]c2ccc(S(=O)(=O)N3CCOCC3)cc12 2.94%
CCCNC(=O)C[C@H]1CC[C@@H]2[C@H](COC[C@H](O)CN2C(=O)Nc2cccc(Cl)c2)O1 56.5%
Cc1ccc(NC(=O)C2CCCN2C(=O)c2cccs2)c(C)c1 (stereo not given) -10.6%
O=C(CN1CCN(S(=O)(=O)N2CCOCC2)CC1)Nc1ccc(Cl)c(Cl)c1 11.9%
COc1ccc(C(=O)O)cc1S(=O)(=O)Nc1cc(C(F)(F)F)ccc1N1CCCCC1 239% [at 2.6 µM]
C[C@@H]1CN([C@H](C)CO)S(=O)(=O)c2ccc(-c3ccccc3)cc2O[C@H]1CN(C)S(C)(=O)=O 40.4%
C[C@@H]1CN([C@H](C)CO)C(=O)c2cc(NC(=O)CCN3CCOCC3)ccc2O[C@@H]1CN(C)S(=O)(=O)c1ccccc1 23.2%
O=C(CC1CC1)N1[C@@H](CO)[C@@H](c2ccccc2)C12CN(Cc1cc(F)ccc1F)C2 14%
C[C@@H]1CN([C@H](C)CO)C(=O)c2cccc(NS(=O)(=O)c3ccc(Cl)cc3)c2O[C@@H]1CN(C)C(=O)Nc1ccccc1 28.6%
C[C@@H]1CCCCO[C@H](CN(C)C)[C@H](C)CN([C@@H](C)CO)C(=O)c2cc(NS(=O)(=O)c3ccc(Cl)cc3)ccc2O1 41.9%
C[C@H]1CN([C@@H](C)CO)C(=O)c2cc(-c3ccc(F)cc3)cnc2O[C@H]1CN(C)CC1CCCCC1 36.7%
Cc1oc2c(c(C)cc3oc(=O)c(CC(=O)N[C@H](C(=O)O)C(C)C)c(C)c32)c1C -10.3%
CCOC(=O)N1CCc2c(sc(NC(=O)c3ccc(S(=O)(=O)N4CCCC4)cc3)c2C#N)C1 -2.67%
Cc1ccc(-c2cc(C(=O)N3CCCC3)c3ccccc3n2)s1 75.3%
COCC(=O)N1CCC2(CC1)CN(Cc1ccccc1F)[C@H](CO)c1[nH]c3cc(OC)ccc3c12 21.8%
C[C@H]1CCCCO[C@H](CN(C)C)[C@@H](C)CN([C@@H](C)CO)C(=O)c2cc(NS(=O)(=O)c3ccc(Cl)cc3)ccc2O1 9.96%
O=C(NCCN1CCCC1)[C@H]1[C@H](CO)[C@H]2Cn3c(cccc3=O)[C@@H]1N2C(=O)NC1CCCC1 25.1%
CCCN1[C@@H]2Cn3c(ccc(-c4cccnc4)c3=O)[C@H]1[C@@H](C(=O)NCCc1cn(C)cn1)[C@@H]2CO 36%
Cc1cc(C)n2nc(C(=O)N3CCN(c4ccc([N+](=O)[O-])cc4)CC3)nc2n1 -1.94%
Cc1ccc2nc3c(cc(C(=O)NCc4ccccc4)c(=N)n3CCCn3ccnc3)c(=O)n2c1 51.3%
O=C(CSc1n[nH]c(-c2cccs2)n1)NC1CCS(=O)(=O)C1 (stereo not given) -13.5%
CCc1ccccc1NC(=O)CCC(=O)N1CCN(C(C)=O)CC1 7.38%
Cc1ccc(NC(=O)C(C)OC(=O)C2CC3CCCC(C2)C3=O)cc1S(=O)(=O)N1CCOCC1 (stereo not given) 3.8%
CC(C)NC(=O)C1C(c2ccc(C(F)(F)F)cc2)=Nc2ccccc2N1C(=O)c1ccco1 (stereo not given) 4.24%
CC(=O)N1CC[C@@H]2[C@H]1c1cc(-c3ccc(C#N)cc3)ccc1N(C)[C@H]2CO -3.73%
COc1ccccc1-c1cccc(-c2nc(C(=O)Nc3nccs3)cc3c2[C@@H](CCO)N(C(=O)CC2CC2)C3)c1 -7.7%
CCc1cc(=O)oc2c(CNCc3ccccc3F)c(O)c(Cl)cc12 29.9% [at 5.6 µM]
C[C@H](CO)N1C[C@H](C)[C@H](CN(C)C(=O)Nc2ccc(F)cc2)Oc2ccc(NC(=O)CCN3CCOCC3)cc2C1=O 5.52% [at 10 µM]
